From PubChem BioAssay (NCATS) come the findings set out here.

Where “and” joins values, the source holds several entries; their conditions need not be identical. Identical values can stand only once. Records with an inconclusive call do not appear. Calls of active or inactive are those of the source. Unless noted, the call rests on the fitted dose curve.

The nature of assay [1]: qHTS assay for small molecule activators of the nuclear factor-kappa B (NF-kB) signaling pathway (AID 651749; active means well fitted activation curve with a large enough effect in the signal ratio; the % refers to the signal ratio; further: % of control where 0% means no effect). The settings on record: NF-kB-bla ME-180 cells, beta-lactamase FRET ratio, 16 h; stronger effect = higher value. An outline of the steps:
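NF-kB-bla ME-180 cells, 2,000/well; 23 nL compound or DMSO pinned; 16 hr, 37C/5% CO2; beta-lactamase FRET read-out.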
(In general: In qHTS, concentration-response curves come from the screen itself.)

A short description of assay [2]: qHTS assay for small molecule agonists of the antioxidant response element (ARE) signaling pathway (AID 651741; active means well fitted activation curve with a large enough effect in the signal ratio; the % refers to the signal ratio; further: potency means the concentration at half of the fitted maximal effect; on activation: % of control where 0% means no effect). The settings on record: HepG2 ARE-bla reporter, beta-lactamase FRET ratio, 16 h; series mostly up to 96 µM. An outline of the steps:
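HepG2 ARE-bla reporter cells, 2,000/well; 5 h settle at 37 C/5% CO2; compound pin transfer (23 nL, DMSO); 16 h at 37 C; LiveBLAzer B/G FRET substrate, 2 h RT; fluorescence intensity read.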

The nature of assay [3]: qHTS assay for small molecule activators of the p53 signaling pathway (AID 651743; active means well fitted activation curve with a large enough effect in the signal ratio, not every such curve was filed as active; the % refers to the signal ratio; further: potency means the concentration at half of the fitted maximal effect; on activation: % of control where 0% means no effect). The settings on record: HCT-116 p53RE-bla, beta-lactamase FRET ratio, 16 h; activation: stronger effect = higher value. An outline of the steps:
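Reporter: beta-lactamase driven by p53 response elements, stably integrated in HCT-116 cells. Cells seeded at 4,000/well, 5 h preincubation, compound (DMSO) 16 h at 37 C; B/G FRET substrate 2 h RT; fluorescence intensity read.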

The nature of assay [4]: qHTS assay for small molecule disruptors of the mitochondrial membrane potential - 1 hr assay (AID 651754). Further: nearly all actives have a fitted effect of over 35% in size. Further: potency means the concentration at half of the fitted maximal effect. As to conditions: series mostly up to 92.2 µM. The method, boiled down:
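Read-out: dye fluorescence at 490 nm ex/535 nm em (monomers) and 540 nm ex/590 nm em (aggregates) in HepG2 cells. Compound exposure 1 hr at 37C, followed by 30 min dye loading.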

Assay [5] is described as follows: qHTS assay for small molecule disruptors of the mitochondrial membrane potential - 5 hr assay (AID 651755). Further: nearly all actives have a fitted effect of over 40% in size. Further: potency means the concentration at half of the fitted maximal effect. The settings on record: JC-1-type ratio dye; series mostly up to 92.2 µM. From the text: National Center for Advancing Translational Sciences [NCATS]
NIH Chemical Genomics Center [NCGC]
National Institutes of Environmental Health Sciences [NIEHS]
National Toxicology Program [NTP]
Mitochondrial membrane potential (MMP), one of the parameters for mitochondrial function, is generated by mitochondrial electron transport chain that creates an electrochemical gradient by a series of redox reactions. This gradient drives the synthesis of ATP, a crucial molecule for various cellular processes. Measuring MMP in living cells is commonly used to assess the effect of chemicals on mitochondrial function. […] The dye accumulates in the mitochondria of healthy cells as aggregates, with red fluorescence. The mitochondrial potential collapses and the dye can no longer accumulate in the mitochondria and remains in the cytoplasm in monomers, with green fluorescence.
2,000 HepG2 cells in 5 uL/well were dispensed into black, clear-bottom 1536-well plates using a Multidrop Combi (Thermo Scientific) dispenser. The assay plates were incubated overnight at 37C to allow cells to attach to the wells, followed by the transfer of 23 nL compound or DMSO vehicle by a pin tool (Kalypsys). The plates were incubated for 5 hr at 37C and 5% CO2, followed by the addition of 5 uL of 2X Mito-MPS dye (BD Biosciences) into each well using Flying Reagent Dispenser (Aurora Discovery) and then following 30 min incubation at 37C. Fluorescence intensity (490nm excitation and 535nm emission for monomers; and 540nm excitation and 590nm emissions for aggregates) was measured using an Envision plate reader.

The nature of assay [6]: qHTS Assay for Identification of Small Molecule Agonists for NFkB Signaling Pathway. (AID 624478; active means well fitted curve in the direction sought with a large enough effect; an effect the other way counts as inactive or inconclusive;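 further: compounds tested together with TNF alpha at its EC50 of 10 pM; 0% is about no effect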). The settings on record: NFkB pathway reporter cell assay, agonist mode, cells co-stimulated with 10 pM TNF alpha; series mostly up to 46.1 µM. An outline of the steps: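 Read-out: 460/530 nm emission at 405 nm excitation after 2 h LiveBLAzer loading; ME-180 NFkB-bla reporter cells exposed 5 h at 37 C to compounds with 10 pM TNF alpha final.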

A short description of assay [7]: qHTS Assay for Identification of Small Molecule Antagonists for NFkB Signaling Pathway. (AID 624479). Further: potency means the concentration at half of the fitted maximal effect. The settings on record: NFkB pathway reporter cell assay, antagonist mode.
Assay [8] is described as follows: Cell Proliferation Assay against the TMD8 Cell Line (AID 651645; active means well fitted curve in the direction sought with a large enough effect; an effect the other way counts as inactive or inconclusive;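 further: cells exposed to compound for 48 h before reading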). As to conditions: TMD8 DLBCL cell line proliferation/viability; at 46.1 µM (top of the series). An outline of the steps:
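Cell viability of the ABC DLBCL line TMD8 is measured by CellTiter-Glo luminescence following a 48-hour incubation with compound. Percent activity uses DMSO as 100% and 9.2 uM bortezomib (final) as 0%.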

Assay [9] in a line: Cell Proliferation Assay against the HBL1 Cell Line (AID 651646; active means well fitted curve in the direction sought with a large enough effect; an effect the other way counts as inactive or inconclusive;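 further: cells exposed to compound for 48 h before reading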). As to conditions: HBL1 DLBCL cells; at 46.1 µM (top of the series). An outline of the steps:
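HBL1, 500 cells/well, RPMI no phenol red + 5% FBS; cpd pinned, 48 h 37C/5% CO2; CellTiter-Glo, 15 min RT, luminescence. % activity: DMSO = 100%, bortezomib 9.2 uM final = 0%.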

Assay [10] in a line: Cell Proliferation Assay against the TMD8 Cell Line (Caspase readout at 16 hrs) (AID 651712; active means well fitted curve in the direction sought with a large enough effect; an effect the other way counts as inactive or inconclusive; further: potency means the concentration at half of the fitted maximal effect). The settings on record: TMD8 lymphoma cells, caspase activation luminescence. The method, boiled down: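 Caspase-Glo luminescence after 16 h compound exposure of TMD8 cells, 37 °C, 5% CO2. Medium: RPMI without phenol red, 5% FBS. Normalisation: DMSO = 0%, bortezomib 9.2 uM final = 100%.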

Regarding `CC(C)(Oc1ccc(CCNC(=O)c2ccc(Cl)cc2)cc1)C(=O)O`, in [1], the activation is -0.302% (inactive).
In the case of `CC(=O)Nc1nnc(S(N)(=O)=O)s1`, the Potency result in assay [2] is “inactive”. In addition, the results for the activation in [3] and in assay [1] were -5.68% (inactive) and 1.13% (inactive), respectively.
For the molecule `CCCCNC(=O)NS(=O)(=O)c1ccc(C)cc1`, the Potency entry in [2], in assay [4] and in assay [5] was “inactive” in each case. The activation in [3] was -3.27% (inactive) and -2.98% (inactive).
With `COc1cc(Cc2cnc(N)nc2N)cc(OC)c1OC`, the Potency entry in assay [2], in [4] and in [5] was “inactive” throughout. For the same molecule, the activation in assay [3] was -2.04% (inactive).
In the case of `Nc1nc(N)c2nc(-c3ccccc3)c(N)nc2n1`, the Potency is 54.5 µM (active) and 33.5 µM (active) in assay [2]; 20 µM (active) in assay [3].
Regarding `O=c1[nH]c(=O)n([C@H]2C[C@H](O)[C@@H](CO)O2)cc1Br`, in [2], the Potency result is “inactive”. For the same molecule, the figures for the activation in assay [3] and in assay [1] were 3.27% (inactive) and 0.708% (inactive), respectively.
The matching figures for `O=C(O)CCCCCCCC(=O)O`: “inactive”, -3.2% (inactive) and 0.884% (inactive).
Consider `NC(=Nc1ccccc1)Nc1ccccc1`, for which, in assay [3], the activation is -3.94% (inactive) and -5.84% (inactive).
For `C[C@]12CCC(=O)C=C1CC[C@@H]1[C@@H]2C(=O)C[C@@]2(C)[C@H]1CC[C@]2(O)C(=O)CO`, in assay [2], the Potency result is “inactive”. Besides, the activation in [3] was -9.05% (inactive); in assay [1] it was -0.64% (inactive).
As for `CN=C(NC#N)NCCSCc1nc[nH]c1C`, the Potency entry in assay [2] is “inactive”.
For `C[C@]12C=CC(=O)C=C1CC[C@H]1[C@@H]3C[C@@H](O)[C@](O)(C(=O)CO)[C@@]3(C)C[C@H](O)[C@@]12F`, the Potency entry in assay [2] is “inactive”. In addition, the activation in assay [3] was -0.529% (inactive).
Turning to `CCCCOCCOCCOCc1cc2c(cc1CCC)OCO2`, the Potency entry in assay [2], in [4] and in [5] was “inactive” each time. The activation in [1] is -2.78% (inactive) and 0.8% (inactive).
Take `Nc1ncn([C@@H]2O[C@H](CO)[C@@H](O)[C@H]2O)c(=O)n1`: in [6], the molecule was classed as inactive. Besides, the Potency in assay [7] was 16.8 µM (active); in [10], 14.8 µM (active); in assay [2], 1.37 µM (active) and 1.88 µM (active); in assay [3], 6.31 µM (active). Moreover, in [8], the viability (% of control) was 6.56%. The viability, percent of control in assay [9] was determined as 22.1%. The activation in [1] was -3.34% (inactive) and -0.684% (inactive). The Potency entry in assay [4] and in assay [5] was “inactive” in each case.
As for `COC(=O)[C@H]1[C@H]2C[C@@H]3c4[nH]c5cc(OC)ccc5c4CCN3C[C@H]2C[C@@H](OC(=O)c2cc(OC)c(OC)c(OC)c2)[C@@H]1OC`, the activation in assay [3] was 3.91% (inactive) and 8.14% (inactive). Moreover, the Potency in [4] was 21.1 µM (active); in [5], 26.6 µM (active).
`NC(=O)N1c2ccccc2C=Cc2ccccc21`: the Potency result in assay [2] is “inactive”. In assay [1], the activation is -0.533% (inactive) and -3% (inactive).
As to `CC(=O)[C@@]1(O)CC[C@H]2[C@@H]3CCC4=CC(=O)CC[C@]4(C)[C@H]3CC[C@@]21C`, the activation in [1] is 0.354% (inactive).
For the molecule `Cc1ccc(S(=O)(=O)NC(=O)NN2CCCCCC2)cc1`, the Potency entry in [2] was “inactive”. Moreover, in [1], the activation is -1.9% (inactive).
